For some assays here: Results with a measured potency or affinity are listed apart. Activity calls are given as the source filed them.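 The calls were made as follows, unless noted: active = GFP response above 150% of the DMSO level; inconclusive = fewer than 70 events counted for a yeast strain; inactive = the rest.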
Key:
[1] = target: Cell division control protein 42 homolog (Homo sapiens) (UniProt P60953); assay: activated mutant Cdc42 GTP-binding inhibitors, dose response, biochemical, multiplex bead flow cytometry, Bodipy-FL-GTP (AID 1333;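 active = fitted half-maximal concentration within the tested dose range, moderate curve steepness, a statistically real signal drop, and little compound fluorescence or tag-binding interference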)
Chain of Cell division control protein 42 homolog (Homo sapiens) (P60953 whole entry, looked up): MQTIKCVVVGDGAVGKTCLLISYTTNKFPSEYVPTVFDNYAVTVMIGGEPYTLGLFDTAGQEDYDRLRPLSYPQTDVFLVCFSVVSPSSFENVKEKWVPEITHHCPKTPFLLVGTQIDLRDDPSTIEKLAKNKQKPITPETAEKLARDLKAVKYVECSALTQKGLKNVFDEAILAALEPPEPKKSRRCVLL

[2] = target: Cell division control protein 42 homolog (Homo sapiens) (UniProt P60953); assay: wildtype Cdc42 GTP-binding inhibitors, dose response, biochemical, multiplex bead flow cytometry, Bodipy-FL-GTP (AID 1334;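 active = fitted half-maximal concentration within the tested range, moderate curve steepness, significant signal drop, and little compound fluorescence or bead-linkage interference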); settings: bead-based flow cytometry, Bodipy-FL-GTP binding to GST-Cdc42; at 100 µM (top of the series) unless noted
[3] = target: GTPase HRas (Homo sapiens) (UniProt P01112); assay: inhibitors of GTP binding to wildtype Ras, dose response, biochemical, multiplex bead flow cytometry (AID 1335;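 active = fitted half-maximal concentration within 10 nM to 100 µM, steepness 0.5 to 2, significant signal drop, low assay interference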); settings: bead-based flow cytometry, Bodipy-GTP binding to GST-Ras; at 100 µM (top of the series) unless noted
Chain of GTPase HRas (Homo sapiens) (P01112 whole entry, looked up): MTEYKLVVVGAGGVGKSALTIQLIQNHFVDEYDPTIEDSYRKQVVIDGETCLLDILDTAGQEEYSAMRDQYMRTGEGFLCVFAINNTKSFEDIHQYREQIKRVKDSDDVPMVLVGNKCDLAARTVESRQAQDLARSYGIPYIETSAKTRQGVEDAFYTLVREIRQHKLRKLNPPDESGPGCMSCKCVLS

[4] = tested on: Ras-related protein Rab-7a (dog), GTP binding; assay: Rab7 GTP binding inhibitors, potency, dose response, biochemical, wildtype, multiplex bead flow cytometry (AID 1336; call rule not given here)
[5] = target: Ras-related C3 botulinum toxin substrate 1 (Homo sapiens) (UniProt P63000); assay: wildtype Rac1 GTP binding inhibitors, dose response, biochemical, multiplex bead flow cytometry (AID 1340;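 active = dose curve with midpoint inside tested range, moderate steepness, plateau gap beyond fit error, low compound glow and bead-link interference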); settings: GST-Rac1 beads, Bodipy-FL-GTP binding; at 100 µM (top of the series) unless noted
[6] = target: GTPase HRas (Homo sapiens) (UniProt P01112); assay: activated Ras mutant GTP binding inhibitors, dose response, biochemical, multiplex bead flow cytometry (AID 1341;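 active = dose-response curve with midpoint inside the tested range, moderate steepness, significant amplitude and little compound fluorescence or bead-attachment interference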;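 also: GST-tagged constitutively activated Ras mutant immobilized on beads and multiplexed with other GTPases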)
[7] = RPL19A-GFP modulators, yeast TOR pathway, confirmation, cell-based, S. cerevisiae, flow cytometry, cherry picks, mother/daughter gates (AID 2270;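 active = GFP response below 50% of the DMSO control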); settings: S. cerevisiae RPL19A-GFP strain, 3 h, at 10 µM, stronger effect = lower value, 100 = same GFP as DMSO wells
[8] = LAP4-GFP expression modulators in yeast, confirmation, cell-based, cherry picks, flow cytometry, mother/daughter gates (AID 2271;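 active = GFP response above 150% of the DMSO control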;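 also: ratio of sample to DMSO plate mean so 100% equals DMSO level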); settings: S. cerevisiae LAP4-GFP strain, 3 h, at 10 µM, stronger effect = higher value, 100 means same as DMSO control
[9] = modulators of MEP2-GFP levels in yeast, confirmation, S. cerevisiae, flow cytometry GFP, cherry picks (AID 2272;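 active = GFP response above 150% of the DMSO control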;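 also: ratio of well signal to plate DMSO mean so 100% equals DMSO level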); settings: S. cerevisiae MEP2-GFP strain, 3 h, at 10 µM, stronger effect = higher value
[10] = AGP1-GFP expression modulators, hit retest, confirmation, cell-based, flow cytometry, S. cerevisiae, cherry picks (AID 2273);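 also: median GFP channel fluorescence over the whole cell population gate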; settings: S. cerevisiae AGP1-GFP strain, 3 h, at 10 µM
[11] = modulators of CIT2-GFP expression in yeast, confirmation, S. cerevisiae, GFP fusion, cherry picks, mother/daughter gates (AID 2274); settings: S. cerevisiae CIT2-GFP strain, flow cytometry, 3 h, at 10 µM, stronger effect = higher value
[12] = measured here: daughter cell gate
[13] = measured here: mother cell gate
[14] = measured here: daughter cell gate response
[15] = measured here: mother cell gate response

Structure (SMILES)	outcome [1]	fluorescence, percent of control (lower = inhibition) [2]	GTP binding, percent of control [3]	outcome [4]	GTP binding signal, raw median fluorescence (lower = inhibition) (MCF (arbitrary fluorescence units)) [5]	outcome [6]	GFP response vs DMSO [7]	GFP response vs DMSO [7, 12]	GFP response vs DMSO [7, 13]	GFP response relative to DMSO [8]	GFP response relative to DMSO [8, 14]	GFP response relative to DMSO [8, 15]	GFP response vs DMSO [9]	GFP response, % of DMSO [10]	GFP response, % of DMSO [11]	GFP response, % of DMSO [11, 12]	GFP response, % of DMSO [11, 13]
N=c1c(C(=O)NCc2ccco2)cc2c(=O)n3ccccc3nc2n1CCc1ccccc1	inactive	28.7%	40.3%	inactive	96.5	inactive	96.8% (inactive)	96.4%	95.8%	99.2% (inactive)	99.2%	90.8%	100% (inactive)	97% (inactive)	96.9% (inactive)	95.4%	91.4%
COC(=O)c1ccc2nc(Nc3nc4c(F)cc(F)cc4s3)sc2c1	inactive	33.7%	85.9%	inactive	286	inactive	98.2% (inactive)	97.3%	98.3%	91.2% (inactive)	90.4%	93%	101% (inactive)	102% (inactive)	99.7% (inactive)	98.4%	98.7%
O=C(C#Cc1cccc([N+](=O)[O-])c1)c1ccccc1	inactive	31.6%	81%	inactive	245	inactive	94.1% (inactive)	98%	88%	190% (active)	167%	178%	133% (inactive)	113% (inactive)	101% (inactive)	104%	91%
Cc1cc(C)c(C(=O)Cn2cnc3cc([N+](=O)[O-])ccc3c2=O)cc1C	inactive	34%	74.6%	inactive	161	inactive	100% (inactive)	101%	99.8%	89.4% (inactive)	88.2%	91.3%	99.3% (inactive)	102% (inactive)	97.2% (inactive)	97.6%	98.2%

From PubChem BioAssay
